The panel holds about 83,000 compounds, 20% with a hit somewhere; the sample as a whole holds those more often.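 Testing used 96-well plates and a 48-hour single-concentration exposure. Example: -40 means 40% of the starting cells died.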 A number with no mark means an inactive call. The source made the active and inactive calls. How the source made its calls: active means growth percent below 10; inactive means the rest.
What was measured:
Experiment in all cases: NCI-60 one-dose screen, 48 h (100 = growth as untreated, 0 = no growth, -100 = all killed)
Conditions in all cases: 10 µM unless noted
NCI-H23 lung = tested on: NCI-H23 lung
NCI-H226 lung = tested on: NCI-H226 lung
NCI-H322M lung = tested on: NCI-H322M lung
HOP-62 NSCLC = tested on: HOP-62 NSCLC
NCI-H460 lung = tested on: NCI-H460 lung
HOP-92 NSCLC = tested on: HOP-92 NSCLC
NCI-H522 lung = tested on: NCI-H522 lung
A549/ATCC NSCLC = tested on: A549/ATCC NSCLC
786-0 renal = tested on: 786-0 renal
COLO 205 colon = tested on: COLO 205 colon
DU-145 prostate = tested on: DU-145 prostate
MALME-3M melanoma = tested on: MALME-3M melanoma
MDA-MB-231 breast = tested on: MDA-MB-231 breast
RXF 393 renal = tested on: RXF 393 renal
SF-268 CNS = tested on: SF-268 CNS
SF-295 CNS = tested on: SF-295 CNS
SF-539 CNS = tested on: SF-539 CNS
UACC-257 melanoma = tested on: UACC-257 melanoma
M14 melanoma = tested on: M14 melanoma
K-562 leukemia = tested on: K-562 leukemia

Structure (SMILES)	growth (NCI-H23 lung) [%]	growth (NCI-H226 lung) [%]	growth (NCI-H322M lung) [%]	growth (HOP-62 NSCLC) [%]	growth (NCI-H460 lung)	growth (HOP-92 NSCLC)	growth (NCI-H522 lung)	growth (A549/ATCC NSCLC)	growth (786-0 renal)	growth (COLO 205 colon)	growth (DU-145 prostate)	growth (MALME-3M melanoma)	growth (MDA-MB-231 breast)	growth (RXF 393 renal)	growth (SF-268 CNS) [%]	growth (SF-295 CNS)	growth (SF-539 CNS)	growth (UACC-257 melanoma)	growth (M14 melanoma)	growth (K-562 leukemia) [%]
CN1CCN(c2nc(NCCCCNc3ccnc4cc(Cl)ccc34)c3ccccc3n2)CC1	82.8	98.7	84.9	76.5	68.1%	54.8%	39.8%	49.3%	74.9%	-2.21% (active)	75.7%	-53.5% (active)	-5.35% (active)	9.29% (active)	64.9	80%	-73.7% (active)	-32.4% (active)	-75.9% (active)	–
CCNc1ncnc2c1cnn2C1CCCO1 (stereo unspecified)	118	94.2	109	99.4	105%	60.9%	111%	95.4%	109%	105%	120%	110%	110%	105%	96.9	101%	105%	99.6%	104%	–
CCCCn1cnc2c(Sc3c([N+](=O)[O-])ncn3C)nc(N)nc21	110	96	105	94.7	106%	76.2%	97.3%	88.2%	104%	100%	99.6%	93.9%	97.9%	102%	102	–	105%	84.1%	102%	–
COc1ccc(CN2c3ccccc3Oc3ccccc32)cc1O	33.8	93.9	56.3	42.1	13.3%	32.8%	-33.2% (active)	37.6%	43.2%	91.3%	36.8%	45.1%	56.6%	50.1%	57.4	14.5%	16.3%	39.1%	18%	–
CCOC(=O)n1cc(-c2nonc2-c2cn(C)c3ncccc23)c2cc(F)ccc21	76	57.8	85.8	89.8	92.1%	58.8%	72%	70.1%	81.3%	–	91.1%	84.4%	68.2%	78.3%	74.2	76%	77.9%	91.2%	93.8%	61.2
COc1cccc2c1C(=O)c1c(O)c3c(c(O)c1C2=O)C[C@](O)(C(=O)CO)C[C@H]3O[C@@H]1C[C@@H](NC(=O)CCCCCN(C)C2(c3ccc(F)cc3)CC3CCC2C3)[C@H](O)[C@@H](C)O1 (stereo partly specified)	40.8	59.3	53.7	46.9	-84.2% (active)	51.6%	-83.1% (active)	19.7%	-92.7% (active)	-63.7% (active)	-42.2% (active)	-70.9% (active)	-77.1% (active)	31.6%	36.1	-87.9% (active)	-82.9% (active)	96.4%	-41.3% (active)	–
O=C(CN1CCCCC1)Nc1ccc2oc(=O)ccc2c1	97.5	95.8	105	99.7	104%	91.3%	84.6%	100%	107%	119%	113%	106%	105%	113%	97.5	106%	129%	96.3%	106%	–
CCc1nc(N)nc(N)c1C#CC(C)c1ccc(-c2ccncc2)cc1Cl (stereo unspecified)	16.2	57.4	38.4	10.3	5.02% (active)	6.88% (active)	-9.46% (active)	9.61% (active)	18.3%	12.3%	21.1%	39.6%	43.3%	32.9%	16.6	10.1%	4.42% (active)	31.9%	1.01% (active)	–

From PubChem BioAssay (NCI)
